Measured values published in PubChem BioAssay (Tox21).
Inconclusive results are not listed. Active and inactive are the calls of the source. Unless noted, calls follow the shape of the dose curve; as a rule, active = well fitted curve in the direction sought with a large enough effect in the repeat runs; inconclusive = weak or mixed curves; inactive = no such curve, though single readings can be large; an effect the other way counts as inactive or inconclusive.

Key:
[1] = A CellTox Green Cytotoxicity Assay to monitor cytotoxicity in HepG2 cells - 16 hour (AID 1224876); also: nearly all actives have a fitted effect of over 45% in size
Summary of the method: (§1)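 Real-time cytotoxicity: fluorescence of a cell-impermeant cyanine dye binding DNA of dead HepG2 cells, measured repeatedly (0–40 h) during compound exposure at 37 C. Cells seeded 600/well with reagent, dosed after 5 h.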

[2] = qHTS RealTime-Glo MT Cell Viability Assay in HepG2 cells - 32 hour (AID 1224877); also: nearly all actives have a fitted effect of over 55% in size
Summary of the method: (§2)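 Compound treatment began 5 h after plating HepG2 cells (600/well) with NanoLuc luciferase and prosubstrate. Plates stayed at 37 C for 40 h; luminescence was captured at six time points, 0 h through 40 h.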

[3] = A CellTox Green Cytotoxicity Assay to monitor cytotoxicity in HepG2 cells - 24 hour (AID 1224878); also: nearly all actives have a fitted effect of over 45% in size
Summary of the method: as §1

[4] = A CellTox Green Cytotoxicity Assay to monitor cytotoxicity in HepG2 cells - 40 hour (AID 1224879); also: nearly all actives have a fitted effect of over 40% in size
Summary of the method: as §1

[5] = qHTS RealTime-Glo MT Cell Viability Assay in HEK293 cells - 0 hour (AID 1224880); also: top concentration of the series differs between compounds; nearly all actives have a fitted effect of over 45% in size
Summary of the method: (§3)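 Luminescence, which tracks viable cell number through reduction of the prosubstrate to a NanoLuc substrate, was read over continuous 37 C culture. Cells (600/well) were premixed with reagent and rested 5 h before 23 nL of compound in DMSO was pinned.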

[6] = A CellTox Green Cytotoxicity Assay to monitor cytotoxicity in HEK293 cells - 32 hour (AID 1224881); also: nearly all actives have a fitted effect of over 40% in size
Summary of the method: (§4)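 Fluorescence from a DNA-binding dye excluded by viable cells was measured repeatedly in the same HEK293 wells (600 cells/well) during continuous compound exposure at 37 C. Each assay gives one read point: 0, 8, 16, 24, 32 or 40 h.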

[7] = A CellTox Green Cytotoxicity Assay to monitor cytotoxicity in HepG2 cells - 0 hour (AID 1224882); also: nearly all actives have a fitted effect of over 35% in size
Summary of the method: as §1

[8] = A CellTox Green Cytotoxicity Assay to monitor cytotoxicity in HepG2 cells - 32 hour (AID 1224883); also: nearly all actives have a fitted effect of over 50% in size
Summary of the method: as §1

[9] = A CellTox Green Cytotoxicity Assay to monitor cytotoxicity in HEK293 cells - 8 hour (AID 1224884); also: nearly all actives have a fitted effect of over 35% in size
Summary of the method: as §4

[10] = qHTS RealTime-Glo MT Cell Viability Assay in HepG2 cells - 16 hour (AID 1224885); also: nearly all actives have a fitted effect of over 50% in size
Summary of the method: as §2

[11] = qHTS RealTime-Glo MT Cell Viability Assay in HEK293 cells - 24 hour (AID 1224886); also: top concentration of the series differs between compounds; nearly all actives have a fitted effect of over 50% in size
Summary of the method: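 Quantitative high-throughput screen of the Tox21 10K library in HEK293: cells and RealTime-Glo reagents plated together, compound added at 5 h, luminescence monitored through 40 h at 37 C.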

[12] = qHTS RealTime-Glo MT Cell Viability Assay in HEK293 cells - 8 hour (AID 1224887); also: top concentration of the series differs between compounds; nearly all actives have a fitted effect of over 50% in size
Summary of the method: as §3

[13] = A CellTox Green Cytotoxicity Assay to monitor cytotoxicity in HEK293 cells - 16 hour (AID 1224888); also: nearly all actives have a fitted effect of over 35% in size
Summary of the method: as §4

[14] = qHTS RealTime-Glo MT Cell Viability Assay in HepG2 cells - 0 hour (AID 1224889); also: nearly all actives have a fitted effect of over 50% in size
Summary of the method: as §2

[15] = A CellTox Green Cytotoxicity Assay to monitor cytotoxicity in HepG2 cells - 8 hour (AID 1224890); also: nearly all actives have a fitted effect of over 45% in size
Summary of the method: as §1

[16] = qHTS assay to identify small molecule antagonists of the estrogen receptor alpha (ER-alpha) signaling pathway using the BG1 cell line in the presence of 0.1 nM 17-beta-estradiol - cell viability counter screen (AID 1259241); also: nearly all actives have a fitted effect of over 40% in size
Summary of the method: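 In this screen, hormone-deprived VM7Luc4E2 cells were seeded at 4,000 per well, dosed with compound and 0.1 nM estradiol final, and incubated 22 hr at 37C and 5% CO2; fluorogenic live-cell protease signal reported viability.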

[17] = qHTS assay to identify small molecule antagonists of the androgen receptor (AR) signaling pathway using the MDA cell line in the presence of 0.5 nM R1881 - cell viability counter screen (AID 1259242); also: nearly all actives have a fitted effect of over 45% in size
Summary of the method: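 Live-cell protease activity was measured by CellTiter-Fluor fluorescence after 30 min. Before that, MDA-kb2 MMTV-luciferase cells had 16 hr at 37C without CO2, exposed to test compounds and 0.5 nM R1881 final.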

[18] = target: Estrogen receptor (Homo sapiens) (UniProt P03372); test: qHTS assay to identify small molecule antagonists of the estrogen receptor alpha (ER-alpha) signaling pathway using the BG1 cell line in the presence of 0.1 nM 17-beta-estradiol (AID 1259244); also: nearly all actives have a fitted effect of over 50% in size
Summary of the method: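 Luciferase luminescence (ONE-Glo, 30 min at room temperature) was read after 22 hr at 37C exposure to compounds plus 17beta-estradiol at 0.1 nM final. Cells were VM7Luc4E2 with endogenous ER-alpha and an ERE-driven luciferase, pre-cultured 5 days in hormone-depleted medium.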

[19] = qHTS assay to identify small molecule HDAC inhibitors (AID 1259364)
Summary of the method: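 Luminescence read after 30 min room-temperature HDAC-Glo incubation measures cellular class I/II HDAC activity. Compounds were applied for 2 hr at 37 C to HCT-116 wild-type cells seeded the day before.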

[20] = qHTS assay to identify small molecule phospholipidosis (PLD) inducers (AID 1259344; active = well fitted curve in the direction sought with a large enough effect; an effect the other way counts as inactive or inconclusive)
Summary of the method: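 Read-out is LipidTOX Red fluorescence (ex 595/em 615) imaged in HepG2 cells after 24 h compound exposure at 37 C, with Hoechst nuclear counterstain (ex 352/em 461) allowing per-cell normalisation.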

Measured: Potency

Chain of Estrogen receptor (Homo sapiens) (P03372 whole entry, looked up): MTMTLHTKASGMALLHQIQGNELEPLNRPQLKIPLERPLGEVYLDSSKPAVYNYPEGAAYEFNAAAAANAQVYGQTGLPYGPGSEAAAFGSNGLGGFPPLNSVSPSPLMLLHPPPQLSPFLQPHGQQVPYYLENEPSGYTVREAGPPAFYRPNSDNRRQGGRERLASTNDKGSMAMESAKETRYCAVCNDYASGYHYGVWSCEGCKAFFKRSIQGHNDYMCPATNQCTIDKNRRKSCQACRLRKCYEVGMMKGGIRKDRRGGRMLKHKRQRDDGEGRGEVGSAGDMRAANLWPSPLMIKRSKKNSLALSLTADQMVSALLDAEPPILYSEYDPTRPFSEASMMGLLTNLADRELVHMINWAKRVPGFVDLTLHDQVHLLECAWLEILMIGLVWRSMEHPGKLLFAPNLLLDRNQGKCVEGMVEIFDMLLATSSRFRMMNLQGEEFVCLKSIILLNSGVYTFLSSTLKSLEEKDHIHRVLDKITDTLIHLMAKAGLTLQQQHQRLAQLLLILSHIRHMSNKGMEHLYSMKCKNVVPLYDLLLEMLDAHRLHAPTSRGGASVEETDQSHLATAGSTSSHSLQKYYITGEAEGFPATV

CCc1nccnc1C
not listed: [20]
inactive: all other assays above

O=C1c2ccccc2-c2ccccc21
not listed: [18] | [20]
inactive: all other assays above

CCOC(=O)CCc1ccccc1
not listed: [16] | [18] | [19] | [20]
inactive: all other assays above

CC(C)(c1ccc(Oc2ccc3c(c2)C(=O)OC3=O)cc1)c1ccc(Oc2ccc3c(c2)C(=O)OC3=O)cc1
not listed: [20]
inactive: all other assays above

O=C(O)c1ccccc1C(=O)Nc1ccc(S(=O)(=O)Nc2nccs2)cc1
not listed: [18]
inactive: all other assays above

C/C=C(\C)C(=O)OCC/C=C\CC
not listed: [18] | [20]
inactive: all other assays above

CCCCC(CC)COC(=O)c1ccccc1 (stereo not given)
not listed: [16] | [20]
inactive: all other assays above

Cc1ccc(S(=O)(=O)NC(=O)NC2CCCCCCC2)cc1
not listed: [18]
inactive: all other assays above

CCC(C)(CCC(C)C)C(=O)[O-].CCC(C)(CCC(C)C)C(=O)[O-].[Zn+2] (stereo not given)
not listed: [18] | [20]
inactive: all other assays above

CO/N=C(/C(=O)N[C@@H]1C(=O)N2C(C(=O)O)=C(Cn3nnc(C)n3)CS[C@H]12)c1csc(N)n1
not listed: [18]
inactive: all other assays above

O=C(c1ccc2c(c1)C(=O)OC2=O)c1ccc2c(c1)C(=O)OC2=O
not listed: [18] | [20]
inactive: all other assays above

NS(=O)(=O)c1cc2c(cc1Cl)NC(C(Cl)Cl)NS2(=O)=O (stereo not given)
not listed: [18]
inactive: all other assays above

CCNC(=O)/C=C/c1cccc(Br)c1
not listed: [18] | [19]
inactive: all other assays above

C[C@H]1O[C@H](O[C@H]2[C@H](O)[C@@H](O)[C@@H](O[C@H]3[C@H](O)[C@@H](O)[C@H](O)O[C@@H]3CO)O[C@@H]2CO)[C@H](O)[C@@H](O)[C@@H]1N[C@H]1C=C(CO)[C@@H](O)[C@H](O)[C@H]1O
not listed: [18] | [19]
inactive: all other assays above

CCN(Cc1cccc(S(=O)(=O)O)c1)c1ccccc1
not listed: [20]
inactive: all other assays above

Cn1c(=O)c2c(ncn2CC2OCCO2)n(C)c1=O
not listed: [18] | [19]
inactive: all other assays above

OCCCCCCCl
not listed: [20]
inactive: all other assays above

FC(F)(F)/C(=N\OCC1OCCO1)c1ccc(Cl)cc1
not listed: [20]
inactive: all other assays above

COc1cc2c3cc1Oc1cc(ccc1O)C[C@@H]1c4c(cc(OC)c(O)c4Oc4ccc(cc4)C[C@@H]3N(C)CC2)CC[N+]1(C)C
not listed: [18]
inactive: all other assays above

CCCCCCCCCOCC1CO1 (stereo not given)
not listed: [18] | [20]
inactive: all other assays above

CC(=O)OC[C@H]1O[C@@H](OC(C)=O)[C@H](OC(C)=O)[C@@H]1OC(C)=O
not listed: [16] | [20]
inactive: all other assays above

CC1=NN(c2ccc(S(=O)(=O)O)cc2)C(=O)C1N=Nc1ccccc1 (stereo not given)
not listed: [11] | [15] | [17] | [20]
inactive: all other assays above

CCCC(C)CC (stereo not given)
not listed: [7] | [18] | [19] | [20]
inactive: all other assays above

CCOC(=O)CCCCCCCCC(=O)OCC
not listed: [16] | [20]
inactive: all other assays above

FC(F)(F)c1ccc(Cl)cc1Cl
not listed: [16] | [18] | [20]
inactive: all other assays above

CO[Si](CCCS)(OC)OC
not listed: [16] | [20]
inactive: all other assays above

CN(C1CCCCC1)S(=O)(=O)c1ccccc1N
not listed: [9] | [11] | [18] | [20]
inactive: all other assays above

CCC1Nc2cc(Cl)c(S(N)(=O)=O)cc2S(=O)(=O)N1 (stereo not given)
not listed: [16] | [18]
inactive: all other assays above

CC(CC(=O)O)CC(C)(C)C (stereo not given)
not listed: [11] | [19] | [20]
inactive: all other assays above

Nc1cc(C(=O)O)ccc1Cl
not listed: [7] | [20]
inactive: all other assays above
